Compound activity (PubChem BioAssay)
An excerpt weighted towards active compounds, which were near 2.1% of everything screened.
HIF-2a inh: blocks HIF-2a reporter activity; inhibition, % at 18.8 µM; actives 0.72% (n = 360,000); AID 624352; 786-0 RCC cells HIF-2a reporter, luciferase luminescence, overnight;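 active = inhibition of the luminescence signal of 40% or more relative to plate controls, in a single-dose primary screen at 18.75 µM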
CF NFkB block: blocks PAF-induced NF-kB reporter in cystic fibrosis cells | KKLEB NF-kB-GFP reporter, GFP fluorescence overnight | inhibition, % at 5 µM | actives 0.86% (n = 360,000);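 active = at least 50% inhibition at 5 µM, scaled per plate between neutral and stimulator controls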;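 note: PAF is a Pseudomonas aeruginosa culture filtrate used as stimulus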
EWS-Fli inh: inhibitors of EWS/Fli oncoprotein transcriptional activity. A673 NR0B1-luciferase reporter, viability-normalised. inhibition, % at 12.6 µM. actives 0.67% (n = 350,000). AID 651661;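 active = mean inhibition of at least 50% after viability correction, with every replicate also passing that limit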;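 note: firefly luciferase signal divided by Alamar Blue viability fluorescence both relative to DMSO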
KKLEB cytotox: reduces viability of KKLEB cystic fibrosis airway cells | activity change (cytotoxicity), % at 5 µM | actives 0.36% (n = 360,000) | KKLEB CF airway cells viability, ATPlite luminescence, overnight; hits give low values; cells stimulated with P. aeruginosa culture filtrate | AID 602141;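 active = corrected activity change at or below -50% at 5 µM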
PAX8 reporter: lowers PAX8-driven luciferase in RMG-I cells | RMG-I TPO-luciferase reporter, SteadyGlo, 24 h | actives 1.2% (n = 360,000) | inhibition, % at 12.6 µM;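 active = mean replicate inhibition at least 60% with every replicate also reaching 60%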;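 note: luciferase light reporting Pax8 driven TPO promoter activity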
Numbers stand for hits; 0 = inactive; - = no result given; ! = not confirmed by another sample.

SMILES | HIF-2a inh | CF NFkB block | EWS-Fli inh | KKLEB cytotox | PAX8 reporter
COc1ccc2c3c(n(C)c2c1)[C@H](CO)N(Cc1cccc(Cl)c1)CC31CN(C(C)=O)C1 | - | - | 0 | - | -
COc1ccc(C=NNC(=S)NN=Cc2ccc(OC)c(OC)c2)cc1OC | 0 | 0 | 0 | 0 | 0
COc1ccc(NC(=O)Nc2ccc3c(c2)CC(=O)N([C@H](C)CO)C[C@@H](C)[C@@H](CN(C)Cc2ccc(Oc4ccccc4)cc2)O3)cc1 | - | - | 0 | - | 103
C[C@@H]1CCCCO[C@H](CN(C)Cc2ccc(C(F)(F)F)cc2)[C@H](C)CN([C@@H](C)CO)C(=O)c2cc(NC(=O)Nc3ccc4c(c3)OCO4)ccc2O1 | - | - | 0 | - | 83.9
O=C(N/N=C(\c1ccccc1)c1cccnc1)c1cccc(F)c1 | 0 | 0 | - | 0 | 73.4
COc1cc(CN2CC3(CN(C(=O)c4ccc5c(c4)OCO5)C3)c3c(n(C)c4cc(OC)ccc34)[C@H]2CO)cc(OC)c1 | - | - | 0 | - | -
CC1CN(S(=O)(=O)c2ccc(C(=O)Nc3nc(-c4cc5ccccc5o4)cs3)cc2)CC(C)O1 (stereo unspecified) | 0 | 50 | 0 | -54 | 0
Fc1ccc(-c2ccc(C3[C@@H]4CN(Cc5nccs5)C[C@H]3N4)cc2)cc1 (stereo partly specified) | - | - | 0 | - | 62.9!
COc1cc2nc(Nc3ccc(C)c(Cl)c3)nc(N)c2cc1OC | 0 | 0 | 0 | -51 | 0
COc1cccc(S(=O)(=O)N(C)C[C@@H]2Oc3cc(C4=CCCCC4)ccc3S(=O)(=O)N([C@@H](C)CO)C[C@H]2C)c1 | - | - | 0 | - | 76.5
Cc1cc(C)c(C(=O)Nc2ccc3c(c2)OCCO3)c(C)c1 | 0 | 0 | 0 | 0 | 0
CN(C)C(=O)c1cccc(-c2ccc(C3[C@@H]4CN(C(=O)c5ccccn5)C[C@H]3N4)cc2)c1 (stereo partly specified) | - | - | 57.6! | - | 0
C[C@H](CO)N1C[C@H](C)[C@@H](CN(C)C(=O)NC2CCCCC2)Oc2ccc(NC(=O)Nc3ccc(C(F)(F)F)cc3)cc2CC1=O | - | - | 0 | - | 0
C[C@H](CO)N1C[C@H](C)[C@@H](CN(C)Cc2ccc3c(c2)OCO3)OCCCC[C@H](C)Oc2ccc(N(C)C)cc2C1=O | - | - | 0 | - | 0
O=C(CCl)N(CCc1ccccc1)CCc1ccccc1 | 0 | 66.4 | 59.1 | -50.5 | 0
O=C(Nc1ccc(F)cc1)N1C[C@@H]2[C@H](c3ccccc31)[C@H](CO)N2C(=O)c1ccncc1 | - | - | 0 | - | 0
CCc1ccc(NC(=O)C(CC)Sc2nc3cc4c(cc3c(=O)n2Cc2ccco2)OCO4)cc1 (stereo unspecified) | 0 | 0 | - | -63 | 0
COc1ccc(NC(=O)Nc2ccc3c(c2)[C@@H]2C[C@@H](CC(=O)NCc4ccc5c(c4)OCO5)O[C@@H](CO)[C@@H]2O3)cc1 | - | - | 0 | - | 0
COc1ccc2c3c(n(C)c2c1)[C@H](CO)N(C(C)=O)CC31CN(C(=O)C2CCOCC2)C1 | - | - | 0 | - | -
CN(C)C(=O)C[C@H]1C[C@H]2c3cc(NC(=O)C4CCC4)ccc3O[C@H]2[C@H](CO)O1 | - | - | 0 | - | 0
C[C@@H]1CCCCO[C@H](CN(C)Cc2ccc3c(c2)OCO3)[C@H](C)CN([C@H](C)CO)C(=O)c2cc(NC(=O)Nc3ccc(F)cc3)ccc2O1 | - | - | 0 | - | 66
C[C@H](CO)N1C[C@H](C)[C@@H](CN(C)C(=O)NC2CCCCC2)Oc2ccc(NC(=O)CCCCCC(=O)Nc3ccccc3N)cc2C1=O | - | - | 0 | - | 0
CCC(=O)N1CCC2(CC1)CN(CC1CCOCC1)[C@H](CO)c1c2c2ccc(OC)cc2n1C | - | - | 0 | - | 0
CCC(NC(=O)Nc1nnc(C(F)(F)F)s1)(C(F)(F)F)C(F)(F)F | 0 | 58 | - | -51 | -
Cc1ccc(NC(=S)NNC(=S)Nc2ccc(C)cc2C)cc1 | 0 | 56.8 | 0 | 0 | 0
SMILES | HIF-2a inh | CF NFkB block | EWS-Fli inh | KKLEB cytotox | PAX8 reporter
OC[C@@H]1[C@@H](c2ccccc2)C2(CN(CC3CCOCC3)C2)N1Cc1cncnc1 | - | - | 0 | - | 0
CC1(C)N=C(N)N=C(N)N1CCCCc1ccccc1 | 0 | 0 | 0 | 0 | 72.6
COc1ccccc1C1CC(=O)Nc2cc(C)c(C)cc21 (stereo unspecified) | 0 | 0 | 54.5 | 0 | 0
COc1ccc(NC(=O)Nc2ccc3c(c2)C(=O)N([C@H](C)CO)C[C@H](C)[C@@H](CN(C)Cc2ccc(C(F)(F)F)cc2)OCCCC[C@@H](C)O3)cc1 | - | - | 0 | - | 0
Cc1ccc(Cl)cc1N1CCN(C(=O)c2noc(C)c2[N+](=O)[O-])CC1 | 0 | 0 | 70 | 0 | 105
C[C@H](CO)N1C[C@H](C)[C@H](CN(C)S(=O)(=O)c2ccc(Cl)cc2)Oc2c(NC(=O)Nc3cccc4ccccc34)cccc2C1=O | - | - | 0 | - | -
COc1cccc(CNC(=O)C[C@@H]2CC[C@@H](NS(=O)(=O)c3ccccc3OC)[C@H](CO)O2)c1 | - | - | 0 | - | 0
CCCNC(=O)N1CC2(C1)CN(C(C)=O)[C@@H](CO)c1c2c2ccc(OC)cc2n1C | - | - | 0 | - | -
CCOc1ccc(C(=O)NCc2ccccc2)cc1Br | 0 | 0 | 0 | 0 | 79.0
C[C@@H]1CCCCO[C@@H](CN(C)Cc2ccc(C(F)(F)F)cc2)[C@H](C)CN([C@@H](C)CO)C(=O)c2cc(NC(=O)Nc3ccc(F)cc3)ccc2O1 | - | - | 0 | - | 86
O=C(Nc1ccc(Cl)c(Cl)c1)Nc1ccc(Br)cc1F | 0 | 71.2 | 0 | -63.8 | 0
CCN(CC)S(=O)(=O)c1cccc(-n2c(O)c(C=Nc3ccccc3C(=O)O)c3ccccc3c2=O)c1 | 0 | 91 | 0 | 0 | 0
CCCc1nc2ccc(NC(C)=O)cc2c(=O)n1Cc1ccc(Cl)cc1 | 0 | 0 | 0 | 0 | 67
CC1=NNC(=O)/C1=C\c1cn(-c2ccccc2)nc1-c1ccc(F)cc1 | 94.0 | 90.9 | - | -83.4 | -
C[C@@H]1CN([C@@H](C)CO)C(=O)c2cc(NC(=O)C3CC3)ccc2O[C@@H]1CN(C)Cc1ccc(Cl)c(Cl)c1 | 0 | 0 | 57! | 0 | 0
C[C@@H]1CCCCO[C@@H](CN(C)CC2CC2)[C@H](C)CN([C@@H](C)CO)C(=O)c2cc(NC(=O)Nc3cccc4ccccc34)ccc2O1 | - | - | 0 | - | 0
CCNC(=O)[C@@H]1[C@@H](CO)[C@@H]2Cn3c(ccc(C4=CCCC4)c3=O)[C@H]1N2C(=O)CC | - | - | 0 | - | 0
COCC#Cc1ccc([C@H]2[C@H](CO)N3C(=O)CN(C(=O)C4CC4)C[C@@H]23)cc1 | - | - | 0 | - | 0
C[C@H]1CN([C@@H](C)CO)C(=O)c2cccc(NS(=O)(=O)c3ccc(Cl)cc3)c2O[C@@H]1CN(C)C(=O)Nc1ccccc1 | - | - | 0 | - | 0
COC(=O)c1cscc1S(=O)(=O)Cc1ccccc1 | 0 | 0 | 0 | 0 | 0
C[C@@H]1CN([C@H](C)CO)S(=O)(=O)c2ccc(/C=C/c3ccccc3)cc2O[C@@H]1CN(C)C(=O)C1CC1 | - | - | 0 | - | -
COc1ccc(S(=O)(=O)N(C)C[C@@H]2Oc3ccc(NS(=O)(=O)c4cccs4)cc3C(=O)N([C@H](C)CO)C[C@@H]2C)cc1 | - | - | 0 | - | -
CN(C)C(=O)c1ccc(-c2ccc(C3[C@@H]4CN(Cc5nccs5)C[C@H]3N4)cc2)cc1 (stereo partly specified) | - | - | 53.0! | - | 0
C[C@@H]1CN([C@H](C)CO)C(=O)Cc2cc(NC(=O)CCCCCC(=O)Nc3ccccc3N)ccc2O[C@H]1CN(C)Cc1ccc(C(F)(F)F)cc1 | - | - | 0 | - | 0
Cc1noc(C)c1S(=O)(=O)N(C)C[C@@H]1Oc2ccc(NS(=O)(=O)c3ccc(F)cc3)cc2C(=O)N([C@H](C)CO)C[C@@H]1C | - | - | 0 | - | -
